D2 ag-1: activates the human D2 dopamine receptor; P14416; AID 485358; activation, % at 2 µM; HEK293 T-REx D2 cells, calcium flux agonist mode; actives 0.53% (n = 340,000);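 active means activation over 3 SD above normal in the single-dose calcium agonist read, cut at about 30% in these data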; further: 0% is about no effect
Target sequence (P14416 whole entry, looked up): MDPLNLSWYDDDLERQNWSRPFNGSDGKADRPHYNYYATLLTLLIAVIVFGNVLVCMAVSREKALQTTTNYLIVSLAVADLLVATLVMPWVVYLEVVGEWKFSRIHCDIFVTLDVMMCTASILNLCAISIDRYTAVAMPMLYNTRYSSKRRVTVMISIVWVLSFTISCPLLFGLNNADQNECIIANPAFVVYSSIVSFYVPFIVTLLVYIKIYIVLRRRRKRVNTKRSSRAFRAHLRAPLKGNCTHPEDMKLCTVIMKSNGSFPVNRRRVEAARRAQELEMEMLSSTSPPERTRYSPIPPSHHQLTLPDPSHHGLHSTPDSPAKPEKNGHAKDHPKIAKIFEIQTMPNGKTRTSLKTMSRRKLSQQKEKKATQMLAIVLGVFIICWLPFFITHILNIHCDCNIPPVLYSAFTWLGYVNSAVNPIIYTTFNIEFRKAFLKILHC
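Agonism scored from kinetic calcium signal (1 read/sec, 180 s) following compound pin transfer, after a 10 s baseline. Cells: HEK293 Trex line expressing inducible D2 receptor coupled to calcium, dye-loaded after overnight culture at 30 C.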
D2 PAM-1: positive allosteric modulators of human D2 dopamine receptor; P14416; DiscoveRx D2 beta-arrestin cells, luminescence, 90 min; 100% = 57 uM dopamine signal; potentiation, % (no concentration beside the values); actives 0.23% (n = 360,000); in the data active means potentiation above about 50%; inconclusive means mostly about 30% to 49%
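PathHunter beta-arrestin assay in DiscoveRx D2 cells. Compounds were added with an EC20 of dopamine (50 nM final) for 90 min at 37 deg C. Luminescence was read 1 h after detection reagent, with 57 uM dopamine as the EC100 control.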
D2 antag: antagonists of human D2 dopamine receptor; P14416; HEK293 TREx D2 cells, calcium flux, dopamine EC80; actives 2% (n = 340,000); inhibition, % at 10 µM; in the data active means inhibition above about 30%; inactive means below that, where a call was filed; further: 0% is about no effect
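Tetracycline-induced HEK293 TREx cells expressing D2 receptor forced-coupled to calcium signalling, loaded with no-wash calcium dye. Compounds added and calcium flux read 180 s, then dopamine added at EC80 and read a further 180 s.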
D2 PAM-2: positive allosteric modulators of human D2 dopamine receptor. HEK293 T-REx D2, calcium flux, EC20 dopamine potentiation. actives 0.34% (n = 340,000). potentiation, % at 10 µM;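 active means potentiation over 3 SD above the plate norm, cut at about 30% in these data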; further: 0% is about no effect
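Potentiation of an EC20 dopamine calcium response is measured in a force-coupled, tetracycline-inducible Hek293 Trex D2 line. Compound-only kinetic reads over 180 s flag agonists before dopamine addition.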
D2 ag-2: human D2 receptor agonism in beta-arrestin assay | DiscoveRx PathHunter D2 beta-arrestin, luminescence, 90 min; 100% = 57 uM dopamine signal | activation, % (concentration not given with the values) | actives 0.084% (n = 360,000) | AID 624465; in the data active means activation above about 40%; inconclusive means between about 15% and that limit
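Agonist mode: compounds alone added to overnight-plated D2 PathHunter cells for 90 min at 37 C, with 57 uM final dopamine (EC100) defining full response. Beta-arrestin recruitment detected by chemiluminescent reagent, read after 1 h at ambient temperature.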
Numbers without * were called inactive; ? = inconclusive; nt = no result given. Most compounds without a hit are left out; they make up all but 2.4% or so of the library.

SMILES	D2 ag-1	D2 PAM-1	D2 antag	D2 PAM-2	D2 ag-2
Cc1ccc2nc(-c3ccsc3)c(Nc3ccc(Cl)cc3)n2c1	0	nt	nt	-2	nt
CC(=O)c1c(C)[nH]c(C(=O)OCCCCN2C(=O)c3ccccc3C2=O)c1C	-1	9	48*	4	-2
CCN(CC)CCNC(=O)c1cc2cc(Br)ccc2s1	-1	-15	50*	-5	0
CCC(=O)N1CCc2cc(S(=O)(=O)CCC(=O)NCCc3ccc(S(N)(=O)=O)cc3)ccc21	0	-6	32*	-6	-1
CCOC(=O)c1c(C)oc2c1c1c(c3ccccc32)OCN(CCCC(=O)O)C1	0	6	-5	9	4
Cc1ccc(S(=O)(=O)Nc2c(C)nc3nc(C)[nH]n3c2=O)c(C)c1	1	-5	36*	-13	1
Cc1ccccc1CN1CCN(CC2CC3C=CC2C3)CC1 (stereo unspecified)	-1	-29	19	-24	-3
C=CCNCCCCOc1c(Cl)cc(C)cc1Br	0	-5	-10	-7	-2
COc1ccc(C(=O)O/N=C(\N)c2cccc(C)c2)cc1OC	0	27	-3	9	?
O=c1c(Cc2ccc(F)cc2)c(O)ccn1Cc1ccc(Cl)cc1Cl	3	-1	44*	9	-2
CCOc1ccccc1C(=O)NC1CC2CCCC(C1)N2Cc1ccc(C)cc1 (stereo unspecified)	-1	-19	84*	-22	-2
O=C(NCCc1ccccc1)C1CCN(S(=O)(=O)c2cccs2)CC1	0	-3	-5	-14	-2
CCCc1nnc(NC(=O)COc2ccc3c(c2)OCO3)s1	-2	4	-1	-13	0
CCCCn1c(=O)nc2n(-c3ccc(Br)cc3)c3ccccc3cc-2c1=O	0	nt	nt	18	nt
C=CCn1c(COc2ccccc2)nnc1SCC(=O)O	0	-24	-6	33*	-2
Cc1ccc(CNC(=O)C(C(C)C)N2Cc3ccccc3C2=O)cc1 (stereo unspecified)	0	nt	nt	3	nt
COc1cccc(NC(=O)C2CCCN(c3nnc(-n4c(C)ccc4C)s3)C2)c1 (stereo unspecified)	0	nt	nt	-5	nt
Cc1cs/c(=N\N=C\c2ccccc2)n1Cc1ccco1	1	2	1	-4	-1
Cc1ccc(CNC(=O)c2ccc(CS(=O)(=O)Cc3ccc(F)cc3)o2)cc1	0	nt	nt	17	nt
Cc1cc(C(=O)N2CCN(S(=O)(=O)c3ccccc3F)CC2)c(C)o1	0	-2	-2	47*	2
CCC(=O)Nc1ccccc1Nc1cc(C#N)c(C#N)cc1[N+](=O)[O-]	-1	74*	8	-3	10
CC(COc1ccccc1)N1CCC(CO)(CCc2ccccc2)CC1 (stereo unspecified)	17	-15	52*	-17	-1
CCCCC(=O)NCc1ccc2c(c1)cc(C)n2C	1	-11	34*	-10	-2
CCOC(=O)c1c(S(=O)(=O)NCCc2cccs2)c(C)n(C)c1C	0	-7	-2	9	-6
O=S(=O)(c1ccc2c(c1)OCO2)N1CCN(c2nnnn2-c2ccccc2)CC1	1	-7	36*	26	-4
CCN1CCCC1CNC(=O)c1ccc(Sc2ccc(F)cc2)c([N+](=O)[O-])c1 (stereo unspecified)	1	-18	35*	-28	-5
CC(=O)c1coc2ccc(OCCN3CCCCC3)cc12	0	-22	42*	-24	0
O=S(=O)(NCCS(=O)(=O)N1CCN(c2ccccc2F)CC1)c1ccc(Cl)cc1	1	nt	nt	-7	nt
